High-throughput results (PubChem BioAssay)
HT1080 IDH1KD tx = HT-1080 IDH1 knockdown cell toxicity (counter line). HT-1080 IDH1 knockdown viability, ATP luminescence, 48 h. Potency, µM (titrated, usually from 46.1 µM), hits mostly cytotoxic. actives 2% (n = 360,000)
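Cytotoxicity counter-line: IDH1KD HT-1080, 48 h, CellTiter-Glo. Curves classed by r2, magnitude and activity.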
HepG2 viability = counter-screen for TGF-b inhibitors: cytotoxicity in HepG2 cells; actives 0.76% (n = 410,000); AID 588856; Potency, µM (titrated, usually from 46.1 µM), actives largely listed as cytotoxic; HepG2 CAGA-GFP viability, ATP luminescence, 18 h
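CellTiter-Glo luminescence gave cytotoxicity after 18 hours at 37 degrees C. The cells were HepG2 CAGA-GFP in 1% FBS DMEM, stimulated with 500 pg/mL TGF-beta after compound addition. %Activity was normalised to no-cell wells (complete cell-killing) and DMSO (no toxicity), and curves were fitted and classified.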
TGFb SMAD3 inh = TGF-b pathway inhibition; HepG2 CAGA-GFP TGF-b/SMAD3 reporter, GFP fluorescence, 18 h; TGF-beta stimulated, 500 pg/mL final; Potency, µM (series often up to 46.1 µM), usual class: inhibitors; actives 1.2% (n = 410,000); AID 588855; further: nearly all actives have a fitted effect of over 65% in size
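HEPG2 CAGA-GFP cells (1000/well, DMEM with 1% FBS) were pre-incubated 2 h at 37 degrees C, given compound by pin tool, then stimulated with TGF-beta at 500 pg/mL final for 18 h before per-cell GFP fluorescence imaging.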
IL1B secr inh = inhibitors of inflammasome signaling (IL-1 beta secretion); THP-1 LPS/ATP IL-1B secretion, AlphaLISA, 16 h; stronger effect = lower value; activity change, % at 57.5 µM; actives 4.7% (n = 360,000); AID 743279; in the data active means activity change below about -50%; inconclusive means mostly about -30% to -49%
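THP-1 cells pretreated 1 hr with compounds (up to 57.5 uM final), then stimulated with LPS (250 ng/mL final) plus ATP (1.25 mM final); secreted IL-1B measured by AlphaLISA after 16 hr, decreased signal indicating inhibition.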
HT1080NT lethal = kills 2HG-producing HT-1080-NT fibrosarcoma cells; HT-1080-NT fibrosarcoma viability, CellTiter-Glo ATP luminescence, 48 h; Potency, µM (top dose mostly 46.1 µM), hits mostly cytotoxic; actives 1.6% (n = 360,000);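 further: NT is the 2HG producing partner of a matched IDH1 knockdown line; nearly all actives have a fitted effect of over 55% in size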
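Fibrosarcoma NT cells, 750 per well in 5% FBS RPMI, were exposed to compound for 48 hours. Viability: CellTiter-Glo luminescence.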
Giardia killer = kills Giardia lamblia; Giardia lamblia trophozoite viability; activity change, % at 7.66 µM, hits read low; actives 0.15% (n = 340,000); AID 540267; in the data active means activity change below about -80%; inconclusive means between about -30% and that limit;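 further: parasites exposed to compound for two days anaerobically before the ATP read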
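Anaerobic 48 hrs incubation at 37 deg C of 100 trophozoites/well with test compounds; ATPLite 1-Step luminescence, 15-30 min RT, reports cellular ATP as viability.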
Each line names hits and unclear results; the compound was inactive in the other large screens. Compounds with a hit are over-represented: about 6.5% of the library has one in this group of screens. Unless noted, the call rests on the fitted dose curve; in most records, active means well fitted curve in the direction sought with a large enough effect; inconclusive means small, poorly fitted or top-dose-only effect, or another doubt; inactive means no such curve, though single readings can be large; an effect the other way counts as inactive or inconclusive.

COC(=O)c1c(C)n(-c2ccc(C)cc2)c2ccc(O)cc12	HT1080 IDH1KD tx 20µM, TGFb SMAD3 inh inconclusive, HT1080NT lethal 13µM
CCOc1ccc(OCC)c(NC(=O)C2CCN(S(=O)(=O)c3c(C)noc3/C=C/c3ccccc3F)CC2)c1	none (no result: HT1080 IDH1KD tx, IL1B secr inh, HT1080NT lethal, Giardia killer)
Cc1nn(C(C)(C)C)c(OC(=O)c2cccs2)c1S(=O)(=O)c1ccccc1	HT1080 IDH1KD tx inconclusive, TGFb SMAD3 inh inconclusive, HT1080NT lethal 20.6µM
O=C1CCc2ccccc2O1	none
Cc1nc(-c2ccc(C(=O)Nc3ccccc3F)cc2)cs1	HT1080 IDH1KD tx 21µM, HT1080NT lethal 12µM, Giardia killer inconclusive
CCOC(=O)c1cocc1C(=O)O	HepG2 viability 1.6µM, TGFb SMAD3 inh inconclusive
CC(C)Cn1c(-c2cccc(S(=O)(=O)N3CCOCC3)c2)n[nH]c1=S	none
O=C(NN=Cc1ccccc1O)c1cccc([N+](=O)[O-])c1	HT1080 IDH1KD tx 1.16µM, HT1080NT lethal 0.291µM
Cc1ccccc1/C=C1\CCCc2ccccc2C1=O	none
CNC(=O)/C(C#N)=C/c1c(N2CCN(c3cccc(Cl)c3)CC2)nc2c(C)cccn2c1=O	IL1B secr inh -66
O=C1/C(=C\c2ccc3ccccc3c2)CCCc2ccccc21	HT1080 IDH1KD tx 13µM, HT1080NT lethal inconclusive
CCC(c1nnnn1Cc1ccco1)N(CCc1ccccc1)Cc1cc2cc(C)ccc2[nH]c1=O (stereo not drawn)	HT1080 IDH1KD tx inconclusive, TGFb SMAD3 inh inconclusive, IL1B secr inh -52
O=C(CCCc1ccccc1)Nc1ccnn1C1CCN(Cc2ccccn2)CC1	none
NS(=O)(=O)c1ccc(NC(=O)/C=C/c2ccc(S(=O)(=O)NCc3ccco3)cc2)cc1	IL1B secr inh -52
O=C(O)c1ccccc1C(=O)NCc1ccc2c(c1)OCO2	none
C[C@@H]1CN([C@@H](C)CO)S(=O)(=O)c2ccc(Br)cc2O[C@H]1CN(C)C(=O)c1ccc2c(c1)OCO2	none (no result: Giardia killer)
Cc1[nH][nH]c(=O)c1C(c1c(C)[nH][nH]c1=O)c1cn(Cc2ccc(F)cc2)c2ccccc12	HT1080 IDH1KD tx inconclusive, IL1B secr inh -101
Cn1c(=O)n(C)c2cc(N3CCCC3)c(NC(=O)Nc3ccccc3)cc21	none (no result: HT1080 IDH1KD tx, IL1B secr inh, HT1080NT lethal, Giardia killer)
O=C(CCCCCNC(=O)c1ccccc1)N/N=C/c1ccc(F)cc1	none
CS(=O)(=O)c1ccc(C(=O)OCC(=O)N(CCc2ccccc2)Cc2ccccc2)cc1	none
O=C(NCc1ccc(Cl)cc1)c1cc2cccc3c2n1CCS3	TGFb SMAD3 inh inconclusive (no result: HT1080 IDH1KD tx, IL1B secr inh, HT1080NT lethal, Giardia killer)
CCOc1ccc2nc(NC(=O)C(CC)Sc3nc(C)cc(=O)[nH]3)sc2c1 (stereo not drawn)	none
Cc1cc(C(=O)CSc2nnc(N)s2)c(C)n1CCc1ccc(Cl)cc1	none
COC(=O)c1ccccc1NC(=O)c1nc2nc(C)cc(C)n2n1	none
CC(CCc1ccccc1)NC(=O)C1CCN(S(=O)(=O)N2CCCCC2)CC1 (stereo not drawn)	IL1B secr inh -56
CC1(C)N=C2C(=[N+]1[O-])CCC/C2=N\O	IL1B secr inh inconclusive
Cc1cc(C)cc(-n2c3ccc(NC(=O)Cc4cccc5ccccc45)cc3c(=O)n2C)c1	HT1080 IDH1KD tx 2.1µM, TGFb SMAD3 inh inconclusive, HT1080NT lethal inconclusive (no result: Giardia killer)
CCOC(=O)C1(CCOc2ccccc2)CCN(Cc2ccc(O)c(OCC)c2)CC1	HT1080 IDH1KD tx inconclusive, IL1B secr inh -89, HT1080NT lethal inconclusive
COCCNC(=O)COc1coc(CN2CCN(Cc3ccccc3)CC2)cc1=O	none
C/C(=N\Nc1ccccc1)c1c(O)cc(C)oc1=O	HT1080 IDH1KD tx 11.6µM, HT1080NT lethal inconclusive
COc1cc2c[n+](C)c3c4ccccc4ccc3c2cc1OC	HT1080 IDH1KD tx 16µM, IL1B secr inh -112, HT1080NT lethal inconclusive
CN(CCC#N)C(=O)CSc1nc2scc(-c3ccccc3)c2c(=O)[nH]1	none
CCOc1cc2[nH]c(=S)n(Cc3ccc(C(=O)NCCN(CC)CC)cc3)c(=O)c2cc1OCC	HT1080 IDH1KD tx inconclusive, TGFb SMAD3 inh inconclusive, IL1B secr inh -99, HT1080NT lethal inconclusive
Cc1ccc(C(c2nnnn2C(C)(C)C)N2CCC(C)CC2)cc1 (stereo not drawn)	none
COC(=O)c1ccc(SCC(=O)N2CCC(C)CC2)c([N+](=O)[O-])c1	none
Cc1c(/C(O)=C2\C(=O)C(=O)N(CCN(C)C)C2c2cccnc2)cnn1-c1ccccc1 (stereo not drawn)	none
COCCn1c(Sc2nc(C)cs2)nc2c1c(=O)[nH]c(=O)n2C	none
O=C(O)c1ccccc1S(=O)(=O)NCC(O)COc1ccc(Br)cc1 (stereo not drawn)	none
CCOC(=O)C1(CCOc2ccccc2)CCN(Cc2ccc(COC)o2)CC1	IL1B secr inh -57
Oc1ccccc1CN(Cc1ccco1)CC(O)COCc1ccc(Cl)cc1 (stereo not drawn)	HT1080 IDH1KD tx inconclusive, TGFb SMAD3 inh inconclusive, IL1B secr inh -99, HT1080NT lethal inconclusive
O=C(/C=C/c1cccs1)c1cc(Cl)ccc1O	none
Cc1cc(C)c2nc(Nc3nc(-c4ccccc4)cc(=O)[nH]3)nc(C)c2c1	IL1B secr inh inconclusive
O=C(CNc1ccc(C(F)(F)F)cc1)Nc1cccc(S(=O)(=O)N2CCCCC2)c1	HT1080 IDH1KD tx inconclusive, TGFb SMAD3 inh inconclusive, IL1B secr inh -59, HT1080NT lethal inconclusive (no result: Giardia killer)
CCn1c(=O)c(C(=O)NCCc2ccc(OC)c(OC)c2)c(O)c2ccccc21	TGFb SMAD3 inh inconclusive
COc1ccc(OCC(=O)NC2CCCc3ccccc32)cc1 (stereo not drawn)	IL1B secr inh -87, Giardia killer inconclusive
COc1cc(C(C[N+](=O)[O-])c2c(C)[nH]c3ccccc23)cc(OC)c1OC (stereo not drawn)	none
COCC1CCCN(Cc2cn(Cc3ccccc3)nc2-c2cc3ccccc3o2)C1 (stereo not drawn)	HT1080 IDH1KD tx 16µM, TGFb SMAD3 inh 13µM, IL1B secr inh -76, HT1080NT lethal inconclusive
CN(C)/C=C/c1c([N+](=O)[O-])c2ccc(O)cc2n1-c1ccccc1	HT1080 IDH1KD tx inconclusive, TGFb SMAD3 inh inconclusive, IL1B secr inh -86, HT1080NT lethal inconclusive
CCOC(=O)Nc1ccc2c(c1)N(C(=O)CCN(C)C)c1ccccc1CC2	TGFb SMAD3 inh inconclusive, IL1B secr inh -69
Cc1ccc(-c2csc(NC(=O)c3ccc([N+](=O)[O-])o3)n2)cc1	IL1B secr inh -106, Giardia killer -95
NC(c1csc(Nc2ccc(C(=O)c3ccccc3)cc2)n1)C1CCCCC1 (stereo not drawn)	HT1080 IDH1KD tx 15µM, TGFb SMAD3 inh inconclusive, IL1B secr inh inconclusive, HT1080NT lethal inconclusive (no result: Giardia killer)
